HPGD inh – blocks human HPGD enzyme activity | P15428 | purified HPGD, NADH fluorescence kinetic, PGE2 substrate | Potency, µM, without a hit: at the top dose activity change, negative = inhibition, usual class: inhibitors | 150,000 tested, 4.3% active; note: potency is the fitted concentration of half-maximal effect
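NADH formation kinetics: reaction with 30 uM PGE2 and 1 mM NAD+ (final), 20 nM enzyme, Tris-HCl pH 8 with Tween 20, after 15 min compound preincubation at room temperature. Fluorescence change, last versus first of five reads.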
ALDH1A1 block – ALDH1A1 (human) enzyme inhibition | P00352 | Purified ALDH1A1, NADH fluorescence, propionaldehyde substrate | Potency, µM (top dose mostly 75.3 µM), for the others: top-dose activity, negative = inhibition, most hits filed as inhibitors | 220,000 tested, 7.3% active;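 note: potency is the fitted concentration of half-maximal effect; plate controls were no enzyme wells and a reference inhibitor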
Target sequence (P00352 whole entry, looked up): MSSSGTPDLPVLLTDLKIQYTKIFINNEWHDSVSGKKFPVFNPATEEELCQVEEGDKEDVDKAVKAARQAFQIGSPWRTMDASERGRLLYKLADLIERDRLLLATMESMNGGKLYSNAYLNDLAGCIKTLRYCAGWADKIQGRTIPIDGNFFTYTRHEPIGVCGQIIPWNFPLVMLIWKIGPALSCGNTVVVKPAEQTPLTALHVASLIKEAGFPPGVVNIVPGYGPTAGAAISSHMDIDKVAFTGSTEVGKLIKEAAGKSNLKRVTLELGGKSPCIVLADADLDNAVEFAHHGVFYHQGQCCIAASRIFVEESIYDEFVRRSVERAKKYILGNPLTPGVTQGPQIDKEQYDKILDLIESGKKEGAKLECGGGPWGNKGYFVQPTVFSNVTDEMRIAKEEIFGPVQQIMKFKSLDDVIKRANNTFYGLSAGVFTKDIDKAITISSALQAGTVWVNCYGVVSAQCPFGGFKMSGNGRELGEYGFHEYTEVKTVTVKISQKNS
IMPase Li inh – membrane-permeable IMPase blocker, potentiated with lithium | CHO-M1 cells, IP1 TR-FRET (IP-One), carbachol + lithium | Potency, µM (series often up to 59.4 µM), for the others: top-dose activity, negative = IMPase inhibition, actives largely listed as inhibitors | 210,000 tested, 0.35% active | AID 1457; active = well fitted curve in the direction sought with a large enough effect; inconclusive = small, poorly fitted or top-dose-only effect, or another doubt; inactive = no such curve, though single readings can be large; an effect the other way counts as inactive or inconclusive;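 note: IP1 builds up when IMPase is blocked and the TR-FRET signal falls; potency is the fitted concentration of half-maximal effect; plate controls were basal vehicle for no effect and high inhibitor control for full effect; nearly all actives have a fitted effect of over 50% in size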
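CHO cells stably expressing M1 receptor (2000/well) were cultured 16–30 h, then exposed to compounds with a small lithium addition for 30 min at 37C. IP1 was measured by TR-FRET competition; AC50 from Hill fits.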
IMPase cell inh – cell-permeable inhibitors of inositol monophosphatase (IMPase). P97697. CHO-M1 cells, IP1 accumulation, HTRF TR-FRET ratio. inhibition (IP1 accumulation), % at 46.1 µM. 120,000 tested, under 10 active. AID 901; active = well fitted curve in the direction sought with a large enough effect in the signal ratio, not every such curve was filed as active; inconclusive = small, poorly fitted or top-dose-only effect, or a change in a side signal; inactive = no such curve, though single readings can be large or run the other way; the % refers to the signal ratio;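 note: cells stimulated with carbachol in lithium chloride buffer; plate controls were DMSO basal wells for no effect and reference inhibitor wells for full effect; higher means more IMPase inhibition seen as more IP1 and lower FRET ratio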
Target sequence (P97697 whole entry, looked up): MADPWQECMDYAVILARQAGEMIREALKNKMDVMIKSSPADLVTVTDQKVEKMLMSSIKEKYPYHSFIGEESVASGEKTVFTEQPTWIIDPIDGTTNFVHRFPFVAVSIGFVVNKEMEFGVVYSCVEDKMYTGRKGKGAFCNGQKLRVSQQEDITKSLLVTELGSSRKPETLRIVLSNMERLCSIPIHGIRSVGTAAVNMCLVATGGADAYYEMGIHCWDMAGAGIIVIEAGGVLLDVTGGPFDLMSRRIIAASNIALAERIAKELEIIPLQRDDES
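CHO-M1 cells (CHO stably expressing M1 receptor), compound up to 46 uM final, stimulated with carbachol (50 uM as added) in buffer with 50mM LiCl, pH 7.4, 30 min at 37C. Cytosolic IP1 read by TR-FRET; AC50 from Hill fits.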
ALOX12 inhib – 12-hLO (ALOX12) enzyme inhibition | Potency, µM (highest dose often 57.1 µM), inactives show at the top dose activity change, negative = inhibition, hits mostly inhibitors | 150,000 tested, 0.12% active | purified 12-hLO, xylenol orange hydroperoxide absorbance; active = well fitted curve in the direction sought with a large enough effect; inconclusive = small, poorly fitted or top-dose-only effect, or another doubt; inactive = no such curve, though single readings can be large; an effect the other way counts as inactive or inconclusive; note: potency is the fitted concentration of half-maximal effect; nearly all actives have a fitted effect of over 55% in size
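Hydroperoxide output read as Fe(III)-xylenol orange absorbance, 573-to-405 nm ratio, after 30 min reaction with 40 uM arachidonic acid. Enzyme: 150 nM purified human 12hLO, 15 min compound preincubation; 25 mM Hepes pH 7.0, room temperature.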
PNC assembly inh – blocks assembly of the perinucleolar compartment; PC3M PTB-GFP, PNC prevalence imaging, 16 h; hits give low values; activity change (PNC), negative = inhibition, % at 10 µM; 140,000 tested, 3.1% active;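 active = readout at or below -70, meaning at least 70% loss of cells showing the perinucleolar compartment, a nuclear body marking cancer cells; inconclusive = readout between -30 and a set limit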;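 note: plate controls were DMSO wells for no effect and camptothecin positive control wells for full effect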
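Compounds are pinned in duplicate onto adhered PC3M cells stably expressing GFP-tagged PTB and incubated 16 h at 37 C. Cells are then fixed, nuclei stained with Hoechst, and PNC-positive cells counted.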
Starred values were filed as active, the others as inactive; u = inconclusive; x = no result shown; [ ] = remark or other dose. The list is not random: actives were taken first. Their share in the collection is about 11%. Unless noted, calls come from the whole dose curve; as a rule, active = well fitted inhibition curve with a large enough effect (not every such curve was filed as active); inconclusive = small, poorly fitted or top-dose-only effect, or another doubt; inactive = no such curve, though single readings can be large or run the other way. Unless noted, % is set by controls: 0 for no effect and ±100 for the full control effect.

SMILES	HPGD inh	ALDH1A1 block	IMPase Li inh	IMPase cell inh	ALOX12 inhib	PNC assembly inh
O=C(O)C1C2C=CC(O2)C1C(=O)Nc1ccc(S(=O)(=O)N2CCc3ccccc32)cc1 (stereo unspecified)	-21.6%	10µM*	-8.7%[38.3 µM]	-18.2	-13.3%	28.8
Cn1c(=S)[nH]c2scc(-c3cccs3)c2c1=O	x	22.4µM*	u	x	x	x
O=C(O)/C=C(/C(=O)O)[C@]12CCN3CC4=CCO[C@@H]5CC(=O)N[C@@H]1[C@H]5[C@H]4C[C@H]32	x	x	x	x	-0.6%[11.4 µM]	x
Fc1ccc(NCc2nnc(SCc3nnc(-c4ccccc4)o3)n2Cc2ccccc2)cc1	28.2µM*	-13.5%	0.9%[38.3 µM]	5.8	-6.7%	-13.8
Cc1nn2c(C(F)(F)F)cc(-c3ccc(OC(C)C)cc3)nc2c1C#N	x	x	x	-6.8	x	x
O=C(O)CN1C(=O)O[C@@H](c2ccccc2)C1=O	-7.1%	0.8%[13.5 µM]	3.5%	x	-3.4%[11.4 µM]	x
CC1CCN(C(=O)c2cc(-c3ccc(Cl)c(Cl)c3)on2)CC1	14.1µM*	u	9.2%	-3.9	4.2%	215.8
COc1cc(NC(=O)c2cc3nc(-c4ccc(C)cc4)cc(C(F)(F)F)n3n2)cc(OC)c1OC	x	x	x	-6.4	x	x
CN1\C(=C/C=C/C=C/C=[N+](C)C)C(C)(C)c2ccccc21	x	25.1µM*	0.9%	x	x	x
Cc1cc2c(cc1Cl)C(c1ccccc1C)CC(=O)O2 (stereo unspecified)	-19.4%	u	11.2%	x	-10.9%[0.00818 µM]	x
COc1ccc(C(=O)CSc2nnnn2Cc2ccccc2)cc1	-18.9%	12.6µM*	10.6%[38.3 µM]	-7.0	-6.4%	-15.3
Cc1ccc(-c2csc3ncnc(SCC(=O)Nc4nnc(C)s4)c23)cc1	-6.7%	7.8%	19.0%[38.3 µM]	-5.2[1.84 µM]	-2.7%	u
CCN1C(=O)c2ccccc2S(=O)c2ccc(C(=O)N3CCN(C(=O)c4ccco4)CC3)cc21 (stereo unspecified)	-5.8%	8.91µM*	18.0%	9.5	2.2%	u
COc1ccc2c(c1)C(=O)[C@@H](OC(=O)NCc1ccco1)[C@H](c1ccc(OC)c(Br)c1)O2	-14.5%	u	-3.1%	x	x	x
COc1cc(Nc2ccc(C(=O)O)cc2[N+](=O)[O-])cc(OC)c1	20µM*	9.3%	-0.4%	x	-8.1%	-10.6
Cn1cnc([N+](=O)[O-])c1Nc1ccc(O)cc1	x	25.1µM*	x	8.9	-13.1%	-23.2
O=C(Nc1ccc(CCC(=O)N2CCCC2)cc1)c1ncn[nH]1	28.2µM*	8.9%	-3.0%[38.3 µM]	u	-2.5%	28.1
COc1ccc(-c2cc(C(=O)N3CCCc4ccccc43)no2)cc1	-24.1%	3.98µM*	15.9%[38.3 µM]	-0.1	-5.5%	-13.2
Cc1ccc(-n2c(=O)[nH]c3c(oc4ccccc43)c2=O)cc1	x	u	-4.7%	x	x	x
CCOc1cc(CN2CCN(S(=O)(=O)c3ccc(C)cc3)CC2)ccc1OC	x	x	x	0.3	x	x
Cc1ccc(C(=O)NC(=S)Nc2cccc(NC(=O)c3ccccc3)c2)cc1[N+](=O)[O-]	-13.7%	15.8µM*	-0.4%	x	u	-92.9*
CCCCn1c(SCC(=O)NCc2ccco2)nc2cc(S(N)(=O)=O)ccc21	u	14.1µM*	53.9%[38.3 µM]	0.9	-9.1%	27.1
Cc1ccc(N/C=C/C(=O)c2ccc(C)cc2)cc1	-26.4%	u	20.4%[38.3 µM]	-12.2	2µM*	-7.3
O=C(Nc1cc(Cl)cc(Cl)c1)C(NCCO)c1ccccc1 (stereo unspecified)	-8.5%	u	-15.6%[38.3 µM]	2.2	-7.6%	32.8
Cc1ccccc1Nc1nc(CSc2nnnn2-c2ccccc2)cs1	u	7.94µM*	8.9%[38.3 µM]	2.9	-16.7%	32.1
SMILES	HPGD inh	ALDH1A1 block	IMPase Li inh	IMPase cell inh	ALOX12 inhib	PNC assembly inh
Cc1ccsc1C(=O)NC(C)c1ccc2c(c1)OCO2 (stereo unspecified)	-7.5%	9.9%	22.7%	-0.2	-2.8%	-118.9*
Cc1cc(C)nc(NC(=O)CSc2nnnn2-c2ccccc2)n1	-4.6%	7.08µM*	-4.6%[38.3 µM]	-6.5	5.2%	11.2
Cc1nc(-c2ccc(C(=O)N3CCCC3)cc2)cs1	x	25.1µM*	6.6%	x	x	x
CCOC(=O)c1ccc(NC(=S)Nc2ccccc2)cc1	-12.8%	u	-7.1%	x	-4.4%	-29.5
Cc1ccc(-n2ncc3c(NCC4CCCO4)ncnc32)c(C)c1 (stereo unspecified)	2.24µM*	-11.0%	26.7%[38.3 µM]	-10.6	-1.2%	37.6
Cc1onc(-c2c(F)cccc2Cl)c1C(=O)OCN1C(=O)c2ccccc2C1=O	1.41µM*	2.6%	6.4%[38.3 µM]	9.8	-9.3%	-20.9
COc1ccc(NC(=O)CN2CCC3(O)CCCCC3C2c2ccccc2OC)cc1 (stereo unspecified)	-0.4%	4.9%	-6.3%[38.3 µM]	u	-5.8%	15.5
COc1ccc(/C=N/n2cc(-c3ccc(OC)cc3)nc2N)cc1	-23.9%	u	16.0%[38.3 µM]	-8.1	-8.4%	-129.2*
CC(C)(C)n1nnnc1C(c1cccc(C#N)c1)N1CCCCCC1 (stereo unspecified)	0.2%	u	-1.3%[38.3 µM]	-9.2	3.8%	75.7
CC(=O)N(O)[C@@H]1c2cc(C#N)ccc2OC(C)(C)[C@H]1O	-13.0%	4.2%	-4.7%	x	0.8%	x
COc1ccc(Oc2ncc3nc(-c4ccccc4)c(=O)n(CCC#N)c3n2)cc1	-21.9%	u	-6.4%	x	-0.2%	x
O=C(CSc1nnc(NC(=O)c2ccccc2Cl)s1)Nc1ccc2c(c1)oc1ccccc12	-6.1%	17.8µM*	-3.8%	x	0.5%	-22.9
O=C(CSc1nnnn1-c1ccccc1)N1CCc2ccccc21	0.3%	-10.4%	-4.6%[38.3 µM]	17.4	-3.3%	u
COc1ccc(-n2c(SCC(=O)Nc3sc4c(c3C#N)CCCC4)nnc2-c2ccccc2OC)cc1	-13.0%	-9.7%	6.7%	2.3	-0.5%	145.9
CCOc1ccccc1-n1c(SCC(=O)N2CCCc3ccccc32)nnc1-c1cccnc1	-0.7%	12.6µM*	0.8%	x	-1.2%	20.7
COc1cccc(N2CCN(C(=O)/C=C/c3ccco3)CC2)c1	x	u	7.6%	x	x	x
COc1ccc(OC)c(/C=C(/C#N)c2nc(-c3ccc(-c4ccccc4)cc3)cs2)c1	x	x	x	5.8	x	x
CCC/C=C(\CCC)C(NC(=O)c1ccco1)c1ccc(C(=O)OC)cc1 (stereo unspecified)	-17.6%	-14.1%	10.2%	x	1.2%	x
COc1ccc(-c2cc(C(F)(F)F)c(C#N)c(SCC(=O)Nc3ccc(C)cc3)n2)cc1	u	-0.4%	4.9%[38.3 µM]	-29.1	10.9%	48.2
Cc1cc(C)c(-n2c(SCCS(=O)(=O)c3ccc(F)cc3)n[nH]c2=O)c(C)c1	x	14.1µM*	x	x	x	x
COc1ccc(CC(=O)Nn2c(-c3ccccc3)nc3ccccc3c2=O)cc1	-1.3%	1µM*	-1.8%	x	2.2%	u
CC(c1ccccc1)C1C(C#N)=C(N)OC2=C1C(=O)CC(C)(C)C2 (stereo unspecified)	-14.5%	u	2.2%[38.3 µM]	2.6	-13.9%	-3.9

Bioassay records (PubChem BioAssay)
